Out of some 360,000 compounds screened, about 1,800 (0.5%) were called active. The full list was thinned out, with actives kept by preference. Values without a mark were called inactive.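 The calls were made as follows: active = interference check ratio from 0.5 to 1.5 plus GFP to RFP signal ratio inhibition reaching or exceeding a fixed threshold (cut at about 30% in these data, passing the limit was not always enough); inactive = the rest.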
Assay: gst-4 reporter inhibition in live C. elegans – whole organism, uHTS, GFP/RFP fluorescence ratio, strain VP596, SKN-1 inhibitor project, primary screen (AID 624304)
Details: C. elegans VP596 Pgst-4::GFP/RFP ratio, acrylamide-induced, 24 h; at 21.8 µM; active compounds read high

SMILES | inhibition
Clc1ccc(C[n+]2cc(-c3ccc(Cl)cc3)n3c2CCC3)cc1 | 0.364%
N#CC(=C1CCCC1)c1nc(-c2ccc(Cl)cc2)cs1 | -17.2%
S=c1[nH]ccn1-c1ccc(Cl)cc1 | 1.55%
CCOC(=O)c1c(C(C#N)C#N)cc(C)nc1C | -3.86%
COc1ccc(N2C(=O)C(CC(=O)Nc3ccc(F)cc3)N(CCc3cccs3)C2=O)cc1 (stereo not given) | -3.33%
Cc1c(Cl)c([N+](=O)[O-])nn1CC(=O)NCCCN1CCOCC1 | 28.4%
O=C(O)CCCN1C(=O)C2C3c4ccccc4C(c4ccccc43)[C@@H]2C1=O (stereo not given in full) | -5.65%
CCOC(=O)C1=C(C)Nc2sc(C(=O)c3ccc(Br)cc3)c(N)c2C1c1ccc(C(=O)OC)cc1 (stereo not given) | 37.2% (active)
O=C(O)c1cccc2c1C(=O)N(C1CCCC1)C2 | -4.43%
COc1ccc(OC)c(/C(C)=N\NC(=O)c2cc3cc(Cl)ccc3n2C)c1 | 1.75%
N/C(=N\OC(=O)Nc1ccccc1)c1ccno1 | 11.3%
CCOC(=O)c1cccc(NC(=O)C2CCN(c3ncnc4c3nc3n4CCCCC3)CC2)c1 | -10.7%
C[C@H]1CN(c2ccc(Br)cc2)C(=O)[C@@H]1CC(=O)Nc1ccc(Br)cc1 | -1.36%
COc1ccc2c(c1)c1ncn(Cc3ccccn3)c(=O)c1n2C | -9.72%
CN1CCN(C(CNS(=O)(=O)c2cccs2)c2cccnc2)CC1 (stereo not given) | -8.82%
C#Cc1ccc(NC(=O)C2(C)CCN2C(=O)Cc2ccc(-c3ccccc3)cc2)cc1 (stereo not given) | 8.15%
Cc1oc(-c2cccc(Cl)c2)[n+]([O-])c1C | 20.3%
CCCCn1c(=S)[nH]c2cc(S(=O)(=O)N3CCCCC3)ccc21 | 15.1%
COc1ccc(CC(NC(C)=O)C(=O)NC2CCN(C(=O)C3CC3)CC2)cc1OC (stereo not given) | 7.48%
CCCCOc1ccc(N(CC(=O)NC(C)C)C(=O)CCC(=O)Nc2ccccn2)cc1 | -1.05%
CC1(C(=O)NS(=O)(=O)c2cccc(F)c2)CCN1C(=O)Cc1ccc(Cl)cc1Cl (stereo not given) | 15.6%
C=CCSc1nnc2c(n1)-c1cccc3cccc-2c13 | 53.1% (active)
C=CCC[C@H](Cc1ccc(F)cc1)C(=O)OC[C@@H](Cc1c[nH]c2ccccc12)NC(=O)[C@H](CC=C)CC(=O)N[C@H](CO)Cc1ccccc1 | 1.71%
CCCOc1ccc(-c2c(C(=O)N/N=C/c3ccco3)nnn2-c2nonc2N)cc1 | 3.6%

SMILES | inhibition
Clc1ccc(COn2c(-c3ccc(Cl)cc3Cl)nc3ncccc32)cc1 | 28.6%
CCCSC(=S)NC1CCS(=O)(=O)C1 (stereo not given) | 10.7%
C=CCNC(=S)N1CCN(CCN=Cc2c(C)[nH]n(-c3ccc([N+](=O)[O-])cc3)c2=O)CC1 | -5.99%
CCOC(=O)C1CN(S(=O)(=O)c2ccc(F)cc2)C1 | -3.48%
Cc1nc2cc(NC(=O)CSc3nc4c(C)cccc4cc3C#N)ccc2s1 | -3.68%
Cc1c(C(=O)NCCN2CCOCC2)sc2nc(-c3ccc(F)cc3)cn12 | 5.89%
CC(=O)Nc1ccc(NC(=O)CCN2C(=O)C3CC=CCC3C2=O)cc1 (stereo not given) | -12.5%
COC(=O)c1ccccc1N=NNc1ccc([N+](=O)[O-])cc1 | 20.6%
CCOc1ccc(OCC)c(NC(=O)CN(C)S(=O)(=O)c2cccc3nsnc23)c1 | 27.2%
CCCc1cc(=O)n2[nH]c(SCc3ccccc3)nc2n1 | 11.9%
Cc1ccc(N/C(N)=N/c2nc(C(F)(F)F)cc(C(F)(F)F)n2)cc1 | 2.4%
Cn1c(SCC(=O)Nc2ccc(Br)cc2F)nnc1-c1ccco1 | 6.52%
N#CC1(Nc2ccc(-c3ccc(Cl)cc3)cc2)CCCC1 | 69% (active)
COc1cccc(C2SCC(=O)N2c2cccc(C)c2)c1OC (stereo not given) | 2.8%
O=C(CCCC(=O)N(CC(=O)NC1CCCC1)Cc1ccccc1Cl)Nc1ccccn1 | 12%
CCCCNC(=O)c1onc(CSc2cccc(OC)c2)c1C(=O)O | -12.1%
COc1ccnc2c1c(=O)n(Cc1cccc(F)c1)c(=O)n2C | 13.9%
CC(c1cccnc1)N(CCN(C)C)C(=O)Nc1ccc(Cl)c(Cl)c1 (stereo not given) | 0.83%
Cc1cc(Br)cn2c(Cc3ccccc3C(F)(F)F)c(-c3ccc(Cl)cc3)nc12 | 12.9%
Cn1c(SCC(=O)N2CCOCC2)nnc1-c1ccc2ncccc2c1 | 3.82%
c1ccc2c(c1)OCCOCCOCCO2 | 2.75%
Cc1nnsc1C(=O)N/N=C/c1cccc(C(F)(F)F)c1 | 6.82%
Brc1ccc(-c2nnc(-c3ccccc3)o2)o1 | 47.1% (active)
Cc1onc(-c2ccccc2Cl)c1C(=O)N(Cc1ccc(N(C)C)cc1)C(C)C | -21.5%

SMILES | inhibition
COc1cc2[nH]c(=S)n(CCN3CCCCC3C)c(=O)c2cc1OC (stereo not given) | 56.1% (active)
CCC(Cc1ccccc1)NS(=O)(=O)c1ccc2c(c1)NC(=O)CS2 (stereo not given) | -5.64%
CN=C1C=C/C(=N/N=c2\ccn(O)cc2C)C=C1C | 41.1% (active)
CCn1c(SCc2cc(=O)n3ccsc3n2)nc2ccccc21 | 13.5%
CC1=NNC(=O)C1Cc1c(Cl)cccc1Cl (stereo not given) | -3.65%
O=C(N/N=C\c1cccc(Br)c1)c1ccccc1-n1cccc1 | 49.3% (active)
COc1ccc(C(=O)N(C)CC(O)c2ccccc2)cc1OC1CCN(C(C)=O)CC1 (stereo not given) | -1.73%
Fc1ccc(-c2ccc(CNCc3ccccn3)o2)cc1Cl | -1.67%
COc1ccc(-c2nc(CS(=O)CC(=O)NCc3ccccn3)c(C)o2)cc1 (stereo not given) | 37.6% (active)
CCn1c(SCC(=O)Nc2nc(C)cs2)nnc1C(C)NC(=O)c1ccccc1 (stereo not given) | -5.72%
COc1cccc(NC(=O)C2C(c3ccccc3)C2(Cl)Cl)c1 (stereo not given) | -10.4%
COc1cc2[nH]c(=S)n(Cc3ccc(F)cc3)c(=O)c2cc1OC | -0.963%
C[C@H]1CN([C@@H](C)CO)C(=O)CCCn2cc(nn2)CO[C@@H]1CN(C)C(=O)Nc1ccccc1 | 1.2%
Cc1cccc2cc(C#N)c(N3CCCC3)nc12 | 32.6% (active)
Nc1cc(C(F)(F)F)ccc1N1CCOCC1 | 2.47%
CCCNC(=O)C1CC(=O)N(c2ccc(OCc3ccccc3)cc2)C1 (stereo not given) | 5.65%
CCCC(NCC(=O)Nc1ccccc1C(=O)NC1CC1)c1ccccc1 (stereo not given) | 11.1%
Cc1ccnc(SCCn2c(Br)nc3c2c(=O)[nH]c(=O)n3C)n1 | -9.02%
CN1CCN(S(=O)(=O)c2ccc(NC(=O)c3ccco3)cc2)CC1 | 13.7%
Cc1nc2nc(CSc3nc4ccccc4s3)cc(=O)n2[nH]1 | 31.9% (active)
COc1ccc(C2C3=C(OC(C)=O)c4ccccc4C3=Nc3c2c(=O)n(C)c(=O)n3C)cc1 (stereo not given) | 2.4%
CS(=O)(=O)N(CC(O)Cn1c2ccccc2c2ccccc21)c1cccc2ccccc12 (stereo not given) | 5.96%
C=CCSc1nsc(NC(=O)Nc2cccc(C(C)=O)c2)n1 | 2.8%
CN(Cc1ccccc1F)c1cc2c(c3c1ccn3C)C1CCC2O1 (stereo not given) | 6.79%

SMILES | inhibition
CCN(CC)S(=O)(=O)c1ccc(N(C)CCc2ccc(OC)c(OC)c2)nc1 | 43% (active)
Cc1ccc2c(=O)oc(N(C)C)nc2c1 | 8.34%
COCCNC(=O)c1ccc(N2CCC3(CC2)OCCO3)c([N+](=O)[O-])c1 | -6.38%
O=C(CCn1c(=S)[nH]c2ccccc2c1=O)NCCCN1CCCC1=O | 36.5% (active)
Cc1c(C2=CCN(S(=O)(=O)c3ccc(Cl)cc3)CC2)c2ccccc2n1C | 40.5% (active)
Clc1ccc(Cc2nnc(-c3cccs3)o2)cc1 | -1.16%
O=C(NC(c1ccc(Cl)cc1)c1cnccn1)C1CCN(Cc2ccc(Cl)cc2)CC1 (stereo not given) | -1.18%
Cc1cc(NC(=O)CSc2ncc(C(F)(F)F)cc2Cl)no1 | -6.53%
CCCCCCCCCCCCN1C(=O)CSC1c1cccnc1 (stereo not given) | -6.65%
CCCCOc1ccc(-c2nnc(-c3ccco3)o2)cc1 | 64.9% (active)
FC(F)(F)c1ccc2nnc(-c3c(Cl)cccc3Cl)n2c1 | 13.4%
CCC(C)NC(=O)c1cc(Cl)ccc1OC (stereo not given) | 3.09%
O=C(Nc1ccc(Cl)c(Cl)c1)N1CC=C(c2ccccc2)CC1 | 13.1%
O=C(OCC(=O)N1CCOCC1)c1ccc2ccccc2c1 | -11.5%
COC(=O)Nc1sc2nc(C)cc(C)c2c1-n1cccc1 | 6.78%
Cc1ccc(-c2nc3ccc(Br)cn3c2Cc2ccccc2C(F)(F)F)cc1 | 35.2% (active)
CC(=O)c1c(C)n([O-])c2ccccc2[n+]1=O | 36.9% (active)
CC(=O)c1cccc(NC(=O)N2CCCC2C(=O)NCCc2ccccc2)c1 (stereo not given) | 23.5%
O=S(=O)(c1ccc(F)cc1)N1CC=C(c2ccccc2)CC1 | 0.877%
N#CC1(Nc2ccc3c4c(cccc24)CC3)CCCCC1 | 8.67%
C[C@H](OC(=O)n1ccnc1)[C@@H]1O[C@@]2(C)CCC[C@@H]1O2 | 13.4%
C#CCN(C[C@H]1[C@H](OC(=O)NC2CCCC2)[C@H](OC(=O)NC2CCCC2)C[C@H]2C(=O)N(c3ccccc3)C(=O)[C@@H]12)S(=O)(=O)c1ccc(C)cc1 | 11.9%
NC(=O)C1CCN(C2OC(=O)c3ccccc32)CC1 (stereo not given) | -35.9%

Reference: PubChem BioAssay AID624304 (Sanford-Burnham Center for Chemical Genomics, 2012)
